Measurements published in PubChem BioAssay (NCATS).
Results filed as inconclusive are left out. Activity calls are given as the source filed them. The call rests on the fitted dose curve; tested in HEK293 reporter line.

Experiment: qHTS for Inhibitors of the Functional Ribonucleoprotein Complex (vRNP) of Lassa (LASV) Arenavirus: LASV Primary Screen - GLuc reporter signal (AID 1347082); further: nearly all actives have a fitted effect of over 60% in size
Settings: LASV minigenome vRNP, Gaussia luciferase reporter; series mostly up to 57.5 µM; activity change, negative = inhibition: at the top concentration
On the % scale 0 is the no-effect control and ±100 the full control effect.

Compound | activity change, negative = inhibition | Potency
O=C(/C=C/c1ccc(O)c(O)c1)O[C@@H]1C[C@@](OC(=O)/C=C/c2ccc(O)c(O)c2)(C(=O)O)C[C@@H](O)[C@@H]1O | -32% (inactive) | 
COc1nc(C)nc(Cl)c1NC1=NCCN1 |  | inactive
Cc1oc(-c2ccccc2)nc1CCC(=O)c1ccc(CC2SC(=O)NC2=O)cc1 (configuration not stated) | -7.24% (inactive) | 
CCCCN1CCCC1C(=O)Nc1c(C)cc(C)cc1C (configuration not stated) | 4.16% (inactive) | 
C[C@H]1NCc2cc(-c3ccc4c(=O)c(C(=O)O)cn(C5CC5)c4c3OC(F)F)ccc21 | 20.1% [at 24.7 µM] (inactive) | 
CCCCCCOC(=O)NC(=N)c1ccc(NCc2nc3cc(C(=O)N(CCC(=O)OCC)c4ccccn4)ccc3n2C)cc1 | -24% (inactive) | 
CC(=O)Nc1ccc(OCCOCCOc2ccc(NC(C)=O)cc2)cc1 | -11.7% (inactive) | 
CC(C)NCCCC1(C(N)=O)c2ccccc2-c2ccccc21 | -10.2% (inactive) | 
CCCc1ncc(C[n+]2ccccc2C)c(N)n1 | 2.08% (inactive) | 
CCc1cc(Cl)c(OC)c(C(=O)NC[C@@H]2CCCN2CC)c1O | -9.31% (inactive) | 
CCN(CC)C(=O)C1CN2CCc3cc(OC)c(OC)cc3C2CC1OC(C)=O (configuration not stated) | 8.8% (inactive) | 
CCOc1ccc(NC(C)=O)cc1 | 7.74% (inactive) | 
Cc1c(Cl)cccc1Nc1ccccc1C(=O)O | 0.953% (inactive) | 
O=c1[nH]c2cc(C(F)(F)F)c(N3CCOCC3)cc2n(CP(=O)(O)O)c1=O | -6.99% (inactive) | 
CNC1CCCN(c2c(F)cc3c(=O)c(C(=O)O)cn(C4CC4)c3c2OC)C1 (configuration not stated) |  | inactive
N[C@@H](Cc1ccc(O)cc1)C(=O)O | 4.89% [at 11.5 µM] (inactive) | 
CCOC(CN1CCN(CC(C)C(=O)c2ccccc2)CC1)c1ccccc1 (configuration not stated) | 2.05% [at 24.7 µM] (inactive) | 
